High-throughput results (PubChem)
KCNQ2 inh: KCNQ2 (rat) channel inhibition. CHO-K1 KCNQ2, FluxOR thallium flux, 20 min; hits give low values. B-score at 10 µM. 1.1% of 310,000 active. AID 2156;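 active = fluorescence ratio B-score at most minus 3 library SDs, with starting brightness B-score within 2 library SDs, cut at about -5.5 in these data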
Target sequence (O88943 whole entry, looked up): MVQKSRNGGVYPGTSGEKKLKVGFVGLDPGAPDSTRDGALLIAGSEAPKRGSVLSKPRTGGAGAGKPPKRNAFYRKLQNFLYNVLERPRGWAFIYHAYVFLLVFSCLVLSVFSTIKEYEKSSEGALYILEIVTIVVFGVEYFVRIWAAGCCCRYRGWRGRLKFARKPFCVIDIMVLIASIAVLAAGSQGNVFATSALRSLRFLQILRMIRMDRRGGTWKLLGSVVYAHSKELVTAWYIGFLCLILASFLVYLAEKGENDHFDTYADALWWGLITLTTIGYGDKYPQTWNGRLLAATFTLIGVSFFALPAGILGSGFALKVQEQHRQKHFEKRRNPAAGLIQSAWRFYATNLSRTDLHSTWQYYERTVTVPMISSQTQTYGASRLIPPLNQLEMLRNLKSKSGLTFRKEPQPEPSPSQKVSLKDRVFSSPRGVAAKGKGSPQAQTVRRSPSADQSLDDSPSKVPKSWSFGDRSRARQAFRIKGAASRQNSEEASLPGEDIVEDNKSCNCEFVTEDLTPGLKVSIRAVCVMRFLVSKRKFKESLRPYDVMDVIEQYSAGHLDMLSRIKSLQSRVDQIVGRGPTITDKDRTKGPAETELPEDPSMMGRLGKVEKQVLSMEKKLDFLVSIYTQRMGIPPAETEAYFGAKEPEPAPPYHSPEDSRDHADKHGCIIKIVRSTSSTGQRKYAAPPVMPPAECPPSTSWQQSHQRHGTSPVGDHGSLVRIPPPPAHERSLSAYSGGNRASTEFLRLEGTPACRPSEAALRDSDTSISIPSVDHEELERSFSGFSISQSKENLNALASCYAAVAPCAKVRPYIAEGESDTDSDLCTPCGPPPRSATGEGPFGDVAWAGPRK
KCNQ2 enhance: potentiators of rat KCNQ2 potassium channel; CHO-K1 KCNQ2, FluxOR thallium flux fluorescence; hits give high values; 0.54% of 310,000 active; O88943; B-score at 10 µM;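 active = fluorescence ratio B-score at least 3 SD of library B-scores, with initial fluorescence B-score within 3 of them, cut at about 5.3 in these data; same plate scores as AID 2156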;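 also: B-score of peak minus minimum over baseline fluorescence ratio after K+ and Tl+ stimulus; positive B-score means potentiation of KCNQ2 with more thallium influx and brighter signal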
Kir21 confirm: confirmation of mouse Kir2.1 potassium channel inhibitors | shares compounds with KCNQ2 enhance | Kir2.1-expressing cells, FluxOR thallium flux fluorescence; hits give low values | Tl flux remaining, % of negative control (hits give low values), % at 10 µM | 41% of 2,300 active;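 active = Primary-screen hit whose thallium flux fell at least 3 control SD below untreated wells in both duplicates, with normal baseline fluorescence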;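 also: 0% = blank wells without stimulus and 100% = stimulated no-compound controls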
HEK293 Tl flux: counter-screen for Kir2.1 inhibitors: effect in parental HEK293 cells; 19% of 2,300 active; FluxOR signal as % of negative control (100 = no effect), % at 10 µM; AID 2105; shares compounds with KCNQ2 enhance; FluxOR thallium flux fluorescence; 0% = unstimulated blank wells;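 active = dye signal at least 3 control SD above or below untreated wells in both duplicates, raw fluorescence within 3, either direction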;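 also: percent is based on the flux ratio of peak minus minimum fluorescence over baseline F0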
CHO-K1 Tl ctr: counter-screen for KCNQ2 potentiators: effect in parental CHO-K1 cells. 43% of 1,200 active. activity increase over 3SD of controls, % at 10 µM. FluxOR thallium flux fluorescence; zero = vehicle mean+3SD, 100% = vehicle-minus-blank window. shares compounds with KCNQ2 enhance;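 active = signal rise of at least 3 SD above the untreated control mean, in both duplicate wells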;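 also: counter screen of KCNQ2 potentiator hits so any rise reflects channel-independent effects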
KCNQ1 sel pot: human KCNQ1 counter-target activity of KCNQ2 potentiators | 28% of 1,200 active | shares compounds with KCNQ2 enhance | CHO KCNQ1 stable, FluxOR thallium flux fluorescence; beyond 3SD, as % of vehicle-control signal | activation over 3SD threshold, % at 10 µM;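 active = fluorescence ratio rise of at least 3 SD of vehicle wells above their mean, in both replicate wells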;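 also: 0% = vehicle mean plus 3 SD and 100% = vehicle minus unstimulated blank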
KCNQ2 pot confirm: rat KCNQ2 channel potentiator confirmation | shares compounds with KCNQ2 enhance | CHO-KCNQ2 cells, FluxOR thallium flux fluorescence | potentiation, less the hit threshold, % at 10 µM | 68% of 1,200 active | AID 2287;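 active = fluorescence ratio rising 3 SD or more over the vehicle control mean in both replicates, plus primary screen hit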;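 also: peak minus minimum thallium fluorescence divided by baseline after K/Tl stimulus; 0% = vehicle mean plus 3 SD and 100% = vehicle minus unstimulated blank difference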
Kir2-1 sel: selectivity of KCNQ2 potentiators: effect on mouse Kir2.1 | AID 2345 | 2% of 1,200 active | shares compounds with KCNQ2 enhance | HEK293 Kir2.1, FluxOR thallium flux fluorescence | activity over 3SD threshold, % at 10 µM;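 active = fluorescence ratio rise of at least 3 SD above the vehicle-control mean, seen in both replicates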;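 also: 0% = vehicle mean plus 3 SD and 100% = vehicle minus no-stimulus blank window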
KCNQ2 W236L MoA: potentiates the retigabine-insensitive rat KCNQ2 W236L mutant channel; current increase over 3SD of negative controls (%), hits give high values, % at 25 µM; shares compounds with KCNQ2 enhance; CHO KCNQ2-W236L, automated patch clamp current; 10% of 940 active;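 active = current increase at least 3 SD of the untreated controls above them in both duplicate recordings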
An asterisk follows results filed as active; i = inactive; x = no result given. The list is not random: actives were taken first. Their share in the collection is about 1.6%.

SMILES	KCNQ2 inh	KCNQ2 enhance	Kir21 confirm	HEK293 Tl flux	others
COC(=O)C1=CN(Cc2ccc(OC)cc2)C=C(C(=O)OC)C1c1ccsc1	i	x	x	x
COc1ccc(CNCC(O)COc2ccc(C)cc2[N+](=O)[O-])cc1 (configuration not stated)	i	x	26.5%*	i
O=C(CCNS(=O)(=O)c1cccc2nsnc12)NCc1ccccc1Cl	i	x	x	x
CC(C)(C)N(NC(=O)OCc1ccccc1)C(=O)c1ccccc1	i	x	x	x
CC(=O)Oc1cc2c3c(c1)/C(=C1/SC(=S)NC1=O)C(=O)N3C(C)(C)C=C2C	i	6.84*	i	i	CHO-K1 Tl ctr=-10.6;KCNQ1 sel pot=12.0*;KCNQ2 pot confirm=-20.8;Kir2-1 sel=-20.6
Cc1ccc(-c2nn(-c3ccccc3)cc2CO)cc1	i	x	x	x
CC1C(C#N)=C(N)OC2=C1C(=O)CC(c1ccccc1)C2 (configuration not stated)	i	1.92	x	x
COc1cc(NC(=O)c2cccc(Br)c2)nc(OC)n1	i	0.35	x	x
COC(=O)C1(C)NC(c2ccc(O)cc2)C2C(=O)N(c3ccc(C)cc3)C(=O)C21 (configuration not stated)	i	x	x	x
Oc1ccc(Cc2ccc(Cl)cc2)c(O)c1	i	5.58*	i	i	CHO-K1 Tl ctr=105.5*;KCNQ1 sel pot=-8.6;KCNQ2 pot confirm=-10.3;Kir2-1 sel=-48.2
COc1ccccc1CCNCc1ccc(OC)c(OCc2ccccc2)c1	i	x	i	i
CC(C)Oc1ccc(CNC(=O)C2CCCN(S(=O)(=O)N3CCOCC3)C2)cc1 (configuration not stated)	i	1.56	x	x
O=C(NCCCCc1ccccc1)Nc1ccc(F)cc1	i	2.15	x	x
CN(C)S(=O)(=O)c1cc([N+](=O)[O-])ccc1N1CCCCCC1	i	x	x	x
C/C(=N\NC(=O)COc1ccccc1-c1ccccc1)c1ccccn1	i	x	x	x
Cc1cc(Oc2ccc(-c3ccccc3)cc2)nc(N2CCOCC2)n1	i	x	x	x
CC(NC(=O)Nc1ccc(Cl)cc1)c1ccc2c(c1)OCO2 (configuration not stated)	i	x	x	x
CCCOc1cccc(-c2cc(C(=O)N/N=C/c3ccccn3)c3ccccc3n2)c1	i	5.5*	i	i	CHO-K1 Tl ctr=-12.6;KCNQ1 sel pot=-35.7;KCNQ2 pot confirm=-25.7;Kir2-1 sel=-41.1
CCN1C(=O)CCC(C(=O)O)C1c1ccc(OC)cc1 (configuration not stated)	i	x	x	x
CCN(CC(=O)NC(=O)NC1CCCCC1)Cc1nc2ccccc2c(=O)[nH]1	i	10.2*	i	i	CHO-K1 Tl ctr=63.4*;KCNQ1 sel pot=16.8*;KCNQ2 pot confirm=33.5*;Kir2-1 sel=-33.1;KCNQ2 W236L MoA=i
OCC1(Cc2ccc(Cl)cc2)CCN(Cc2ccc(Oc3ncccn3)cc2)CC1	i	0.36	x	x
CCc1cccc(C)c1NC(=O)CN1CCN(S(=O)(=O)c2ccc(C(C)(C)C)cc2)CC1	i	5.32*	i	i	CHO-K1 Tl ctr=63.4*;KCNQ1 sel pot=-9.1;KCNQ2 pot confirm=-19.1;Kir2-1 sel=-35.5
O=C(Nc1ccnn1C1CCN(C2CCC2)CC1)c1ccccc1	i	1.03	x	x
Cc1ccc(S(=O)(=O)N2CCC(C(=O)NCCc3ccccn3)CC2)cc1	i	0.41	x	x
COc1ccc(C2CC(c3cccs3)=NN2S(C)(=O)=O)cc1 (configuration not stated)	i	0.71	x	x
SMILES	KCNQ2 inh	KCNQ2 enhance	Kir21 confirm	HEK293 Tl flux	others
Cc1ccc(C(=O)CSc2nnc(COc3ccc(C#N)cc3)n2-c2ccccc2)cc1	i	0.91	x	x
CSc1nnc(NC(=O)c2nc(S(=O)(=O)Cc3ccccc3F)ncc2Cl)s1	i	10.1*	x	x	CHO-K1 Tl ctr=-16.5;KCNQ1 sel pot=-13.1;KCNQ2 pot confirm=50.0*;Kir2-1 sel=-53.6;KCNQ2 W236L MoA=17.9%*
O=C/C(=C\Nc1ccc(C(=O)N2CCOCC2)cc1)c1nc2ccccc2o1	i	0.48	x	x
O=C(NCc1ccc2c(c1)OCO2)NC1CCCCC1	i	5.67*	i	i	CHO-K1 Tl ctr=38.3*;KCNQ1 sel pot=-9.6;KCNQ2 pot confirm=-19.3;Kir2-1 sel=-23.0
COc1ccc(C(=O)/C(=C\c2ccco2)N2C=CC=CC2=C(C#N)C#N)cc1	i	x	70.0%*	61.0%*
CCS(=O)(=O)c1ccc(O)c(NC(=O)Nc2cccc3ccccc23)c1	i	1.08	x	x
CCOc1ccc(S(=O)(=O)N(CC(=O)NCc2ccncc2)c2ccc(C)cc2)cc1	i	x	x	x
O=c1c2ccc([N+](=O)[O-])cc2ncn1Cc1ccccc1C(F)(F)F	i	0.05	x	x
Cc1cc(C)cc(NC(=O)/C=C/c2ccc([N+](=O)[O-])s2)c1	i	x	x	x
CCCc1ncc(CN2CCC(C(=O)Nc3cccc(-c4cscn4)c3)CC2)cn1	i	x	x	x
CCn1nc(C)c(NC(=O)Nc2cccc(Cl)c2Cl)c1C	i	x	x	x
COc1ccc(CCNCC(O)COc2ccc(OC)cc2C(C)(C)C)cc1 (configuration not stated)	i	x	56.0%*	i
Cc1ccc(CNC(=O)CCS(=O)(=O)c2ccc(Cl)cc2)cc1	i	x	x	x
CCC1(c2ccccc2)NC(=S)N(c2ccc(C)c(C)c2)N1 (configuration not stated)	i	12.9*	i	435.0%*	CHO-K1 Tl ctr=-5.3;KCNQ1 sel pot=-18.5;KCNQ2 pot confirm=55.2*;Kir2-1 sel=-19.1;KCNQ2 W236L MoA=i
COc1cccc(CC(=O)Nc2ccc3c(c2)CCC3)c1	i	6.03*	i	i	CHO-K1 Tl ctr=-14.1;KCNQ1 sel pot=-18.1;KCNQ2 pot confirm=12.3*;Kir2-1 sel=-29.9;KCNQ2 W236L MoA=i
CSc1cccc(NC(=O)CCCn2c(=O)c3cccn3c3cccnc32)c1	i	0.58	x	x
Cc1ccc(C(C)C)c(OCCCCN2CCNCC2)c1	i	0.18	44.0%*	i
Cc1nc2c(c(=O)c3ccccc3n2C)c(=O)n1C1CCCCCC1	i	0.08	x	x
Cc1cc(C)nc(S/C=C/C(=O)c2ccccc2F)n1	i	x	x	x
CCCCN(C(=O)C1CCCC1)C1CCS(=O)(=O)C1 (configuration not stated)	i	0.98	x	x
COC(=O)C1=C(C)C(c2ccc(OC)cc2OC)NC(=O)N1 (configuration not stated)	i	x	x	x
CCN(c1ccccc1)S(=O)(=O)c1ccc(C(=O)Nc2ccncc2)cc1	i	8.25*	i	i	CHO-K1 Tl ctr=79.0*;KCNQ1 sel pot=-20.0;KCNQ2 pot confirm=9.8*;Kir2-1 sel=-56.8;KCNQ2 W236L MoA=i
COc1ccccc1-n1c(SCC(=O)Nc2cc(C)on2)nc2c([nH]c3ccccc32)c1=O	i	x	x	x
CC(NS(=O)(=O)c1ccc(Br)s1)c1ccccc1 (configuration not stated)	i	0.04	49.5%*	i
